Shown is part of a subset that was picked to be rich in hits.
CBFb RUNX1 block: blocks binding between human CBF-beta and RUNX1. AlphaScreen CBFb-His/RUNX1-biotin binding, biochemical. Potency, µM (top dose mostly 59.8 µM), for inactives: top-dose activity, negative = inhibition, usual class: inhibitors. 230,000 tested, under 10 active; further: % of control where 0% means no effect
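Proteins preincubated together for 20 min at RT before compound addition; 15 min later, nickel and streptavidin beads were added and left 90 min prior to AlphaScreen measurement.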
Menin-MLL TR inh: inhibitors of human menin-MLL interaction, mutant MLL peptide; 270,000 compounds, 0.23% hits; Potency, µM (titrated, usually from 61.6 µM), without a hit: top-dose FP activity change, negative = inhibition, most hits filed as inhibitors; AID 1768; Menin + Texas Red MLL mutant peptide, fluorescence polarization; O00255; active means well fitted inhibition curve with a large enough effect in the polarisation, with a control signal flat, not every such curve was filed as active; inconclusive means small, poorly fitted or top-dose-only effect, or effect the other way, or a change in a side signal; inactive means no such curve, though single readings can be large or run the other way; the % refers to the polarisation; further: potency means the concentration at half of the fitted maximal effect; % of control where 0% means no effect
Target sequence (O00255 whole entry, looked up): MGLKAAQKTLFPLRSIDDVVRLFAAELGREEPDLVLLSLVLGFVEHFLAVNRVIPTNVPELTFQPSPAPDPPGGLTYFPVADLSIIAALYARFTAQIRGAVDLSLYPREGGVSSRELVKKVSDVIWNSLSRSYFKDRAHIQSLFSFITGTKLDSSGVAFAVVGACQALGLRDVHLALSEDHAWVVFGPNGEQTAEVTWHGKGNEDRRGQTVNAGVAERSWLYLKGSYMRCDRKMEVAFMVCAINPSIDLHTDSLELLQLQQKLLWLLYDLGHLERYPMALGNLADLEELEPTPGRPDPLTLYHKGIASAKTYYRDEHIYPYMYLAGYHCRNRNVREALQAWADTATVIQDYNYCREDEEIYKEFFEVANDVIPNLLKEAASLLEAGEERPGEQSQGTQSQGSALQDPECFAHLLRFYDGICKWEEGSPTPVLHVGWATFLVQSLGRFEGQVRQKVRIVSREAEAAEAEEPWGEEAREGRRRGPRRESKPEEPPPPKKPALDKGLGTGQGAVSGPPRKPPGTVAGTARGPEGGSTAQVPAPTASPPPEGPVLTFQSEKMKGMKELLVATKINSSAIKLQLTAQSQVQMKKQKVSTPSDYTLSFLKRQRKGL
CXXC DNA block: blocks binding of human MLL CXXC domain to DNA. MLL-CXXC / FITC-HOXA9 DNA fluorescence polarization. 290,000 compounds, 0.037% hits. Potency, µM (highest dose often 115 µM), for the others: at the highest dose activity change, negative = inhibition, most hits filed as inhibitors. Q03164. AID 2662; active means well fitted inhibition curve with a large enough effect in the polarisation, with a control signal flat, not every such curve was filed as active; inconclusive means small, poorly fitted or top-dose-only effect, or effect the other way, or a change in a side signal; inactive means no such curve, though single readings can be large or run the other way; the % refers to the polarisation; further: potency means the concentration at half of the fitted maximal effect
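Purified MLL-CXXC (added from a 7 uM solution) was preincubated 5 min at ambient with pinned compounds in 50 mM Tris-HCl pH 7.5, 50 mM NaCl, 1 mM DTT, 0.05% BSA. Fluorescein-labeled HOX-A9 DNA (50 nM solution) followed, 30 min, then polarization read.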
Menin-MLL FL inh: menin-MLL binding inhibition, fluorescein peptide | 290,000 tested, under 10 active | Fluorescence polarization, fluorescein-MLL peptide displacement from menin | FP activity change, % at 61.4 µM; active means well fitted curve in the direction sought with a large enough effect in the polarisation, not every such curve was filed as active; inconclusive means small, poorly fitted or top-dose-only effect, or effect the other way, or a change in a side signal; inactive means no such curve, though single readings can be large or run the other way; the % refers to the polarisation; further: % of control where 0% means no effect
MBNL1 CUG block: inhibitors of human MBNL1 binding to CUG repeat RNA; Q9NR56; TR-FRET MBNL1-His/biotin-(CUG)12 binding, 665/545 ratio; Potency, µM (titrated, usually from 57.5 µM), inactives show at the top dose activity change, negative = inhibition, hits mostly inhibitors; 280,000 compounds, 0.036% hits; AID 2675; active means well fitted inhibition curve with a large enough effect in the signal ratio, with a control signal flat, not every such curve was filed as active; inconclusive means small, poorly fitted or top-dose-only effect, or effect the other way, or a change in a side signal; inactive means no such curve, though single readings can be large or run the other way; the % refers to the signal ratio; further: potency means the concentration at half of the fitted maximal effect; on the % scale 0 is the no-effect control and ±100 the full control effect
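TR-FRET readout: Ex 340 nm, 665/545 nm emission ratio, normalized to buffer-only (basal) and MBNL1-(CUG)12 controls. Complex of MBNL1-His with Biotin-(CUG)12, compounds 92 nM–58 uM, incubated 60 min at room temperature.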
MLL CXXC FP-Fl: MLL CXXC-DNA interaction inhibition, fluorescein FP; shares compounds with CXXC DNA block; Potency, µM (titrated, usually from 345 µM), inactives show at the highest dose activity change, negative = inhibition, actives largely listed as inhibitors; MLL CXXC-DNA binding, fluorescein FP; AID 624160; 200 compounds, 70% hits; further: potency means the concentration at half of the fitted maximal effect; nearly all actives have a fitted effect of over 80% in size
MLL CXXC TxRed: inhibitors of human MLL CXXC domain-DNA interaction, Texas Red format; shares compounds with CXXC DNA block; MLL CXXC-DNA binding, Texas Red fluorescence polarization; Potency, µM (series often up to 345 µM), without a hit: at the top dose activity change, negative = inhibition, actives largely listed as inhibitors; 200 compounds, 40% hits; further: potency means the concentration at half of the fitted maximal effect; on the % scale 0 is the no-effect control and ±100 the full control effect; nearly all actives have a fitted effect of over 75% in size
MLL CXXC TRF: disrupts human MLL CXXC domain binding to DNA by HTRF. Potency, µM (highest dose often 172 µM), inactives show top-dose activity change, negative = inhibition, hits mostly inhibitors. shares compounds with CXXC DNA block. 210 compounds, 30% hits. MLL CXXC-DNA binding, HTRF, biochemical; further: on the % scale 0 is the no-effect control and ±100 the full control effect; nearly all actives have a fitted effect of over 80% in size
MBNL1 TRFRET: MBNL1-poly(CUG) RNA binding inhibition confirmed. shares compounds with MBNL1 CUG block. Potency, µM (series often up to 57.6 µM), for the others: at the highest dose activity change, negative = inhibition, usual class: inhibitors. TR-FRET MBNL1-His / biotin-(CUG)12 binding, 60 min. 140 compounds, 50% hits. AID 493199
MBNL1-CUG Alpha: MBNL1-CUG RNA binding inhibition, AlphaScreen validation; 140 compounds, 30% hits; AID 493205; shares compounds with MBNL1 CUG block; AlphaScreen MBNL1-His / biotin-(CUG)12 binding; Potency, µM (doses to about 57.7 µM), for the others: at the highest dose activity, negative = inhibition, hits mostly inhibitors
Menin-MLL HTRF: hit in HTRF counterscreen for MBNL1-poly(CUG) binding inhibitors | AID 651843 | His-Menin/biotin-MLL peptide TR-FRET counterscreen | 120 compounds, 20% hits | shares compounds with MBNL1 CUG block | Potency, µM (doses to about 57.6 µM), for inactives: at the highest dose activity, negative = inhibition, hits mostly inhibitors
Numbers without * were called inactive; ? = inconclusive; . = no result given; [ ] = another dose, or the depositor's remark. Unless noted, the call rests on the fitted dose curve; in most records, active means well fitted curve in the direction sought with a large enough effect; inconclusive means small, poorly fitted or top-dose-only effect, or another doubt; inactive means no such curve, though single readings can be large; an effect the other way counts as inactive or inconclusive.

SMILES	CBFb RUNX1 block	Menin-MLL TR inh	CXXC DNA block	Menin-MLL FL inh	MBNL1 CUG block	MBNL1 TRFRET	MBNL1-CUG Alpha	Menin-MLL HTRF	others
CCN1CCN(CCn2c(=S)[nH]c3cc4c(cc3c2=O)OCO4)CC1	-1%	7%	13%	0	-3%	.	.	.
C[C@@H]1O[C@@H](OC[C@H]2O[C@@H](Oc3c(-c4ccc(O)c(O)c4)oc4cc(O)cc(O)c4c3=O)[C@H](O)[C@@H](O)[C@@H]2O)[C@H](O)[C@H](O)[C@H]1O	-28%	-7%	-3%	2	?	?	?	17%
CCCNC(=O)Nc1cc(OC)c(OC)cc1Cc1nccc2cc(OC)c(OC)cc12	.	3%	-4%	-12	25µM*	13µM*	0%	?
O=C(CCCn1cc([N+](=O)[O-])cn1)NC1CCCCCC1	-13%	15%	-6%	-1	-2%	.	.	.
CCCCCCC(=O)O	-8%[21.7 µM]	.	.	.	.	.	.	.
O=C(CNCC1CCCCC1)Nc1ccc(N2CCCCC2)cc1	9%	?	-3%	3	-1%	.	.	.
COc1ccc(CN2CCN(c3cccc(C)c3C)CC2)cc1OC	3%	-11%	-6%	0	25µM*	16µM*	-26%	?
Oc1ccc(/C=N/Nc2nccnc2Cl)c(O)c1	2%	?	18%	-4	?	?	6.5µM*	17%
O=C(N/N=C/c1ccc(-c2ccccc2Cl)o1)c1ccccc1	0%	6%	-2%	-2	-3%	.	.	.
CCC1(C)NC(=O)N(CC(=O)Nc2sc3c(c2C(=O)OC)CCCCC3)C1=O (centres undefined)	0%	-20%	-1%	0	2%	.	.	.
CCn1c(SCC(=O)Nc2nc(C)c(C)s2)nnc1-c1cccs1	2%	-14%	-5%	-1	40µM*	-4%	-12%	2%
CCO/C=C1/C(=O)N(Cc2ccccc2)C(=O)c2ccccc21	27%	-15%	13%	-3	16µM*	-60%	52µM*	3%
CN1c2ccccc2C(=O)NC1c1ccc(Cl)cc1 (centres undefined)	-1%	-12%	15%	-4	-2%	.	.	.
O=C1N(c2ccc(Cl)c(Cl)c2)CN(Cc2ccccc2)CN1n1cnnc1	2%	38%	2%	3	13µM*	16µM*	-4%	?
O=C(O)CCCCCCCC(=O)O	-5%	3%	-3%	-6	20µM*	?	?	1%
C=CCn1c(NS(=O)(=O)c2ccccc2)c(S(=O)(=O)c2ccc(C)cc2)c2nc3ccccc3nc21	-4%	-28%	-7%	6	20µM*	4%	?	0%
CC1(C)CC(=O)C2=C(C1)Nc1cc3c(cc1C2c1ccc2c(c1)OCO2)OCO3 (centres undefined)	-11%	5%	5%	0	13%	.	.	.
O=C1c2c(O)ccc(O)c2C(=O)c2c(NCCNCCO)ccc(NCCNCCO)c21	?	?	?	?	?	1.6µM*	?	-6%[19.2 µM]	MLL CXXC FP-Fl=6.8µM*;MLL CXXC TxRed=12µM*;MLL CXXC TRF=7.3µM*
O=C(CC1SC(=O)N(c2ccccc2)C1=O)Nc1ccc(Cl)cc1 (centres undefined)	-8%	.	30%	0	.	.	.	.
O=C(NCc1ccc(F)cc1)C1CCN(C(=O)NCc2ccccc2)CC1	5%	11%	-5%	4	-6%	.	.	.
CCCCN1C(=O)NC2NC(=O)NC21 (centres undefined)	-16%	7%	3%	4	5.6µM*	3.3µM*	1.2µM*	?
COc1cc(NC(=O)Nn2cnnc2)cc(OC)c1OC	.	8%	1%	1	-10%	.	.	.
N#Cc1c(-c2ccccc2)nc(SCC(=O)N(c2ccccc2)c2ccccc2)[nH]c1=O	-6%	33%	-9%	13	?	.	.	.
CC(=O)[C@]1(O)Cc2c(O)c3c(c(O)c2[C@@H](O[C@H]2C[C@H](N)[C@H](O)[C@H](C)O2)C1)C(=O)c1c(O)cccc1C3=O	-22%	?	?	?	.	.	.	.	MLL CXXC FP-Fl=6.3µM*;MLL CXXC TxRed=22µM*;MLL CXXC TRF=255%
COC1(c2cc(-c3ccccc3)nc(N)n2)CCCCC1	7%	-9%	-11%	-1	-11%	.	.	.
SMILES	CBFb RUNX1 block	Menin-MLL TR inh	CXXC DNA block	Menin-MLL FL inh	MBNL1 CUG block	MBNL1 TRFRET	MBNL1-CUG Alpha	Menin-MLL HTRF	others
COc1ccc(CN2CCNC(=O)C2CC(=O)N(C)CC2CCOCC2)c(F)c1 (centres undefined)	.	.	?	.	-9%	.	.	.
Cc1ccc(/C=N/NC(=O)C(c2ccncc2)N2CCOCC2)cc1 (centres undefined)	-4%	.	-7%	-9	4%	.	.	.
COCCCNC(=S)NNC(=O)c1cc(Cl)c(O)c(Cl)c1	8%	.	?	-1	-5%	.	.	.	MLL CXXC TRF=0%
CC(=O)c1ccc(NC(=O)Nc2cccnc2)cc1	.	.	9%	.	28µM*	21µM*	-9%	29µM*
COCCCNC(=S)NNC(=S)NCCCOC	11%	.	-13%	-1	0%	.	.	.
O=C(Nc1ccc(F)cc1)Nn1cnnc1	.	1%	6%	5	-23%	.	.	.
NC(=O)c1ccc(NC(=O)CCC(=O)c2cccs2)cc1	.	?	5%	4	8%	.	.	.
O=S(=O)(N/N=C\c1ccc(-c2ccccc2Cl)o1)c1ccccc1	4%	?	1%	7	20µM*	8%	-11%	7%
COc1ccc(N2CCN(c3ccnc4cc(Cl)ccc34)CC2)cc1	.	-12%	-8%	2	27%	.	.	.
O=S(=O)(Nc1c(S(=O)(=O)c2ccccc2)c2nc3ccccc3nc2n1C1CCCCC1)c1ccccc1	4%	-15%	-4%	?	.	.	.	.

Screening results: PubChem, National Center for Advancing Translational Sciences (NCATS)
